# Test results: PubChem BioAssay (NCI)
# This is part of a sample that, as a whole, favours compounds with a hit. Of some 83,000 tested, about 20% had one in any assay.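 In brief: 96-well plates, 48 h treatment, single concentration, percent growth endpoint.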 Values without a mark were called inactive. Active and inactive are the calls of the source. How the source made its calls: active means growth percent below 10; inactive means the rest.
# Experiments:
# Assay in all cases: NCI-60 one-dose screen, 48 h (100 = growth as untreated, 0 = no growth, -100 = all killed)
# Conditions in all cases: 10 µM unless noted
# [1] = tested on: SK-MEL-2 melanoma
# [2] = tested on: EKVX NSCLC
# [3] = tested on: SN12C renal
# [4] = tested on: UO-31 renal
# [5] = tested on: TK-10 renal
# [6] = tested on: ACHN renal
# [7] = tested on: CAKI-1 renal
# [8] = tested on: A498 renal
# [9] = tested on: CCRF-CEM leukemia
# [10] = tested on: MOLT-4 leukemia
SMILES,growth [1],growth [2],growth [3],growth [4],growth [5],growth [6],growth [7],growth [8],growth [9],growth [10]
O=C(NCc1cccnc1)c1cc(-c2csc3c(=O)cc(N4CCOCC4)oc23)cc2c1OCCO2,51.1%,62.5%,41.7%,30.3%,14.1%,34.5%,31.1%,39.9%,39.6%,–
CCN(CC)N=Nc1nn(C(=O)Nc2ccc(Cc3ccccc3)cc2)c2ccc(Cl)cc12,72.9%,47.5%,83.1%,65.6%,83.5%,28.1%,65.9%,87.9%,62.5%,–
O=C1NN(C(=O)c2ccc(O)cc2)C(c2ccccc2)=N/C1=C\c1cn(-c2ccccc2)nc1-c1ccccc1,100%,102%,89.2%,78.6%,84.7%,88.4%,98.6%,88.8%,89.7%,–
Cc1c(C(=O)O[C@H]2[C@@H]3[C@H](C)CC[C@H]3[C@]3(C)O[C@@]2(C2CCCCC2)C[C@H]3OC(=O)CO)ccc2ccccc12,40.3%,41.8%,-1.88% (active),-11.7% (active),59.8%,-36.4% (active),0.73% (active),-76.6% (active),-4.66% (active),–
C=C1c2c(C)nn(-c3ccc(N)cc3)c2N(C)C23CC1C1(C)c4c(C)nn(-c5ccc(N)cc5)c4N(C)C(C)(CC12)C3 (stereo not given),79.2%,52.3%,89.5%,51%,76.2%,58.9%,76.6%,89.4%,47.8%,–
Cc1cc(N2CCCCC2)nc(N(CCNc2ccnc3cc(Cl)ccc23)Cc2ccccn2)n1,79.9%,53.7%,62.3%,23.7%,83.8%,62%,54.1%,37.7%,31.8%,–
CN=C1C=CC(=C(c2ccc(N(C)C)cc2)c2ccc(N(C)C)cc2)C=C1,-52.4% (active),3.72% (active),-32.1% (active),-14.2% (active),-53% (active),-53.4% (active),9.65% (active),-27.4% (active),3.67% (active),3.36% (active)
NC(=O)c1c(NC(=O)c2ccc(C(F)(F)F)cc2Cl)sc2c1CCC(=O)C2,-11.1% (active),-9.99% (active),-5.19% (active),-100% (active),6.29% (active),-91.1% (active),-82.2% (active),61.9%,-1.78% (active),-12.9% (active)
Cc1cnc(Nc2ccc(OCCN3CCCC3)cc2)nc1NCc1ccco1,97.9%,71.5%,68.5%,47.8%,79.4%,79.4%,62.5%,71.5%,72.7%,–
C=C(C)[C@@H]1CC[C@]2(CN)CC[C@]3(C)[C@H](CC[C@@H]4[C@@]5(C)CCC(N)[C@@](C)(CO)[C@@H]5CC[C@]43C)[C@@H]12 (stereo not given in full),-86.4% (active),21.3%,-69.3% (active),65.8%,-86.3% (active),-77.7% (active),-15.7% (active),81.4%,-44.8% (active),–
Clc1ccc2c(NCCCN3CCN(c4nc(-n5ccnc5)nc5ccccc45)CC3)ccnc2c1,97.7%,86%,84.1%,43.5%,122%,110%,86.3%,85.1%,6.59% (active),–
Cn1c(NCCc2ccc(O)c(O)c2)nc2c1c(=O)n(Cc1ccc(Cl)cc1)c(=O)n2C,95%,84.8%,82.7%,29.8%,69.9%,39.5%,38.7%,86.2%,12.8%,–
C=C(C)[C@@H]1CC[C@]2(CO)CC[C@]3(C)[C@H](CC[C@@H]4[C@@]5(C)C=C(C#N)C(=O)C(C)(C)[C@@H]5CC[C@]43C)[C@@H]12,30.1%,15.4%,8.07% (active),-8.85% (active),36.2%,12%,22.8%,-0.306% (active),2.24% (active),–
Cc1cc(=O)[nH]c(N/N=C/c2cc(Br)ccc2O)n1,26.9%,9.68% (active),48.1%,-3.92% (active),45%,14.5%,-5.73% (active),42.2%,22.8%,15.3%
C=C1c2c(C)nn(-c3ccc(S(N)(=O)=O)cc3)c2N(C)C23CC1C1(C)c4c(C)nn(-c5ccc(S(N)(=O)=O)cc5)c4N(C)C(C)(CC12)C3 (stereo not given),44.7%,29.6%,32.4%,25.5%,46.6%,14.1%,40.7%,75.3%,18.7%,–
CCCCCCCCc1cc[n+](CC(=O)c2ccc(Br)cc2)cc1,0.325% (active),35.7%,8.54% (active),38.2%,-67.5% (active),9.78% (active),41.4%,88.8%,0.476% (active),–
CSc1ncc(C)c(Nc2ccc(Cl)cc2)n1,103%,77.4%,102%,76.4%,95.6%,103%,91%,88.5%,96.5%,82.5%
CCCCOc1ccc(NC(=O)n2nc(N=NN(C)C)c3ccc(Cl)cc32)cc1,97.6%,102%,93.5%,65.7%,126%,93.8%,90.7%,100%,88.9%,–
Clc1cnc(Nc2ccc(OCCN3CCCC3)cc2)nc1NCc1ccco1,-10.3% (active),25.2%,5.92% (active),-3.47% (active),9.62% (active),-10.2% (active),10%,17.6%,7.04% (active),–
COc1cc(C(=O)/C=C/c2c(C(F)(F)F)nc3ccccn23)cc(OC)c1OC,-49.3% (active),-0.4% (active),3.89% (active),-71.1% (active),11.2%,-78.7% (active),-25.5% (active),8.53% (active),5.58% (active),4.22% (active)
Cc1cc(N(CCCNc2ccnc3cc(Cl)ccc23)Cc2ccccn2)nc(N2CCCC2)n1,99.8%,76.3%,64.4%,53.8%,136%,93.5%,76.5%,95.1%,53.9%,–
Cc1cc(Cl)nc(N(CCCNc2ccnc3cc(Cl)ccc23)Cc2ccccn2)n1,64.2%,64.7%,52.6%,27.2%,66.1%,54.2%,48.5%,30.4%,36.1%,–
CCCc1nc2ccccn2c1Nc1ccc(C(=O)NO)cc1,92.1%,100%,86.5%,83.3%,94.7%,91.8%,88.8%,87.3%,74.2%,–
CCCn1nc(-c2ccccc2)c2c(-c3ccccc3)onc2c1=O,57.8%,78.9%,82.1%,68.8%,106%,94.1%,85.9%,68.9%,68.7%,–
CC(C)(O)c1cccc(F)c1,124%,92%,94.7%,88.7%,109%,99.1%,101%,97%,-41.6% (active),107%
CC12CC(C#N)CCC1O2 (stereo not given),116%,120%,105%,96%,119%,101%,111%,121%,92.4%,96.2%
COc1ccc(N(C)c2nc(Cl)nc3cnn(C)c23)cc1,22.2%,46.1%,27.8%,34%,50.9%,23.9%,22.9%,-9.16% (active),13%,14.9%
C=C1c2c(C)nn(-c3ccc(NC(C)=O)cc3)c2N(C)C23CC1C1(C)c4c(C)nn(-c5ccc(NC(C)=O)cc5)c4N(C)C(C)(CC12)C3 (stereo not given),36.6%,24.9%,45.6%,24.2%,37.3%,19.4%,32.8%,60.3%,8.28% (active),–
